Our source for the inhibition values is ChEMBL document CHEMBL1961873, “Compounds: GSK PKIS; Assays: Nanosyn kinase panel” (2012).

The structures appear in SMILES notation.

Assay [1] addresses T1, Tyrosine-protein kinase ITK/TSK (Homo sapiens) (UniProt Q08881).
T1 sequence (whole entry): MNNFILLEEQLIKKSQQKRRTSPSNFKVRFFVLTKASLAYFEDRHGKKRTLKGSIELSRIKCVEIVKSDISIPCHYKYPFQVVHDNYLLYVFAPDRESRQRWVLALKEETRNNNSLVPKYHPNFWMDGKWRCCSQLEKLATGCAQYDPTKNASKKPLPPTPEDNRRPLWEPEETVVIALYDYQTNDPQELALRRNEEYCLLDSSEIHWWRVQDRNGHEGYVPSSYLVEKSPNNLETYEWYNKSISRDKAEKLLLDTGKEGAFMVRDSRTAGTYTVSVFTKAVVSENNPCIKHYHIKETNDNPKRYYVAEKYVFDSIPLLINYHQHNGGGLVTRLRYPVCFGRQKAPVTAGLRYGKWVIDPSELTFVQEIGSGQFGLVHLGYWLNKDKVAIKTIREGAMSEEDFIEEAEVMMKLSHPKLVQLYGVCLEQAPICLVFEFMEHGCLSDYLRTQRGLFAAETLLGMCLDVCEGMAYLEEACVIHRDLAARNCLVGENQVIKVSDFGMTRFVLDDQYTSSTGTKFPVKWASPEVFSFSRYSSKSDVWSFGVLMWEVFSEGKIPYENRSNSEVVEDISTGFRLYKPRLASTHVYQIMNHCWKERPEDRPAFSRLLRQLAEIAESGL
The following applies: at 1 µM.

For assay [2], the target named is Tyrosine-protein kinase JAK1 (Homo sapiens) (UniProt P23458). The following applies: at 0.1 µM.
Assay [3] has the same target. The following applies: at 1 µM.
The target in assay [4] is Tyrosine-protein kinase JAK2 (Homo sapiens) (UniProt O60674). The following applies: at 0.1 µM.
For assay [5] the target is unchanged. To be noted: at 1 µM.
For assay [6], the target named is T2, Tyrosine-protein kinase JAK3 (Homo sapiens) (UniProt P52333).
T2 sequence (whole entry): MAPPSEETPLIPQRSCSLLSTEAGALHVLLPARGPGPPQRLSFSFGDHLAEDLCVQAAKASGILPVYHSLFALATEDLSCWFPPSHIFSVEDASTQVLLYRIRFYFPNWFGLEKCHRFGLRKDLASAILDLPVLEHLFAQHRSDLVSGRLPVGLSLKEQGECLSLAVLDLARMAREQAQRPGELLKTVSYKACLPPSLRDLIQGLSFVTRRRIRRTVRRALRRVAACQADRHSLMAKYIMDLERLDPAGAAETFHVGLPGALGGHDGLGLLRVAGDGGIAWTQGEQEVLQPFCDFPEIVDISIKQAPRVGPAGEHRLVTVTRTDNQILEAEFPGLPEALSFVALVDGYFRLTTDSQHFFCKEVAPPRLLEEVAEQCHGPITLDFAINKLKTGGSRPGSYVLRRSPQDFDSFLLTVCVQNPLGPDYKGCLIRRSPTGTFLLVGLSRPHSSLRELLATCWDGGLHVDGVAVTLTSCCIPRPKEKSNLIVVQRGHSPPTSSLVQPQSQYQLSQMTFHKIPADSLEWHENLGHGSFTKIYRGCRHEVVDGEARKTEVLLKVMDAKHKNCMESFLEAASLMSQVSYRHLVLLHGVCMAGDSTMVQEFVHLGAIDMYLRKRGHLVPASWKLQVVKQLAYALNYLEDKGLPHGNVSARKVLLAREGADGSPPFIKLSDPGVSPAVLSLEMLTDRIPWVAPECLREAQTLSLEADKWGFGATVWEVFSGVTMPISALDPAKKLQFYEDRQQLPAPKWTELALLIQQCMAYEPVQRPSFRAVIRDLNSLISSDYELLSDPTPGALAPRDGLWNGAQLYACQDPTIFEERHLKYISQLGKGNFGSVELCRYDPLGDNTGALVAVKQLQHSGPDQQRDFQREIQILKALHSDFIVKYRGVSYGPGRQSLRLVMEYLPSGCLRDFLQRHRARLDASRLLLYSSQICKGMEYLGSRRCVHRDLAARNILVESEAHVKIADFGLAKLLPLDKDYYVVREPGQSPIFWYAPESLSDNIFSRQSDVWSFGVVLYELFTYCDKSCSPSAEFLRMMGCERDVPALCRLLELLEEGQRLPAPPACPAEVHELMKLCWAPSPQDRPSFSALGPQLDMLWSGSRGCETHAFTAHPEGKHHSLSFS
To be noted: at 0.1 µM.

For assay [7], the target named is T2, Tyrosine-protein kinase JAK3 (Homo sapiens). The following applies: at 1 µM.
For assay [8], the target named is Vascular endothelial growth factor receptor 2 (Homo sapiens) (UniProt P35968). To be noted: at 0.1 µM.
For assay [9] the target is unchanged. The following applies: at 1 µM.
Assay [10] has as its target Mast/stem cell growth factor receptor Kit (Homo sapiens) (UniProt P10721). To be noted: at 0.1 µM.
The target is the same in assay [11]. To be noted: at 1 µM.
Assay [12] relates to Mast/stem cell growth factor receptor Kit (Homo sapiens), P10721 [D816V]. To be noted: at 0.1 µM.
For assay [13] the test system is unchanged. The following applies: at 1 µM.
Assay [14] concerns Mast/stem cell growth factor receptor Kit (Homo sapiens), P10721 [T670I]. To be noted: at 0.1 µM.
The test system is the same in assay [15]. The following applies: at 1 µM.
Assay [16] deals with Mast/stem cell growth factor receptor Kit (Homo sapiens), P10721 [V560G]. To be noted: at 0.1 µM.
Assay [17] has the same test system. The following applies: at 1 µM.
Assay [18] has as its target Tyrosine-protein kinase Lck (Homo sapiens) (UniProt P06239). The following applies: at 0.1 µM.
Assay [19] shares this target. The following applies: at 1 µM.
Assay [20] addresses Leukocyte tyrosine kinase receptor (Homo sapiens) (UniProt P29376). To be noted: at 0.1 µM.

Sequence of Tyrosine-protein kinase JAK1 (Homo sapiens) (P23458 whole entry): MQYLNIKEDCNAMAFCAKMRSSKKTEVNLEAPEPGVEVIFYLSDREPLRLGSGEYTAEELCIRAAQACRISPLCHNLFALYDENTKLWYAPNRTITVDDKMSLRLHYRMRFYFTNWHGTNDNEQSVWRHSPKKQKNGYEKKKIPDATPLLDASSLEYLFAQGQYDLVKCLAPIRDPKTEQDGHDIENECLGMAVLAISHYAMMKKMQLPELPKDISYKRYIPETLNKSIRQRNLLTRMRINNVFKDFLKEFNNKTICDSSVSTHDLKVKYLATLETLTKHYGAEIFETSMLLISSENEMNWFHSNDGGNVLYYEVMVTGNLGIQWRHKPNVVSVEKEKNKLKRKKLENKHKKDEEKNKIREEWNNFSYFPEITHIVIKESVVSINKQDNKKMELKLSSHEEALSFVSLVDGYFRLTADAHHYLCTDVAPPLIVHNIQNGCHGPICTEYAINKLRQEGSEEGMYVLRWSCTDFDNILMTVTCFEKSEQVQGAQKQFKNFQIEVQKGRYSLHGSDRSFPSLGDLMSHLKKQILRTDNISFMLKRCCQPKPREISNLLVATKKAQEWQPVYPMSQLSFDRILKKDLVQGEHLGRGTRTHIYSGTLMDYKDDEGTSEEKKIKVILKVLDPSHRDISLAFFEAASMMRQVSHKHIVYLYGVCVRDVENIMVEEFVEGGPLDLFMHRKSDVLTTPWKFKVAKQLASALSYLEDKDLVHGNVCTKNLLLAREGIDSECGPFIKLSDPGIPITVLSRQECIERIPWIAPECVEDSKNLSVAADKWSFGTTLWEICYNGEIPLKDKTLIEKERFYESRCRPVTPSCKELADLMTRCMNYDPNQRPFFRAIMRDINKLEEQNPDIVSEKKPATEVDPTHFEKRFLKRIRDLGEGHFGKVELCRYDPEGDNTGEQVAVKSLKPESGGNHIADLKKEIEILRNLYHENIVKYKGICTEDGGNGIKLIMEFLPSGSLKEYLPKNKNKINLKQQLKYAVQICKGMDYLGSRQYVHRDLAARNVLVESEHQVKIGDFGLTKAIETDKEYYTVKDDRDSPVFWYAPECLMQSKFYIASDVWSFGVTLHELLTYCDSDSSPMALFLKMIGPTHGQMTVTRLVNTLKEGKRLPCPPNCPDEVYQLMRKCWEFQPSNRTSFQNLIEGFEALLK
Sequence of Mast/stem cell growth factor receptor Kit (Homo sapiens), P10721 [V560G] (P10721 whole entry V560G): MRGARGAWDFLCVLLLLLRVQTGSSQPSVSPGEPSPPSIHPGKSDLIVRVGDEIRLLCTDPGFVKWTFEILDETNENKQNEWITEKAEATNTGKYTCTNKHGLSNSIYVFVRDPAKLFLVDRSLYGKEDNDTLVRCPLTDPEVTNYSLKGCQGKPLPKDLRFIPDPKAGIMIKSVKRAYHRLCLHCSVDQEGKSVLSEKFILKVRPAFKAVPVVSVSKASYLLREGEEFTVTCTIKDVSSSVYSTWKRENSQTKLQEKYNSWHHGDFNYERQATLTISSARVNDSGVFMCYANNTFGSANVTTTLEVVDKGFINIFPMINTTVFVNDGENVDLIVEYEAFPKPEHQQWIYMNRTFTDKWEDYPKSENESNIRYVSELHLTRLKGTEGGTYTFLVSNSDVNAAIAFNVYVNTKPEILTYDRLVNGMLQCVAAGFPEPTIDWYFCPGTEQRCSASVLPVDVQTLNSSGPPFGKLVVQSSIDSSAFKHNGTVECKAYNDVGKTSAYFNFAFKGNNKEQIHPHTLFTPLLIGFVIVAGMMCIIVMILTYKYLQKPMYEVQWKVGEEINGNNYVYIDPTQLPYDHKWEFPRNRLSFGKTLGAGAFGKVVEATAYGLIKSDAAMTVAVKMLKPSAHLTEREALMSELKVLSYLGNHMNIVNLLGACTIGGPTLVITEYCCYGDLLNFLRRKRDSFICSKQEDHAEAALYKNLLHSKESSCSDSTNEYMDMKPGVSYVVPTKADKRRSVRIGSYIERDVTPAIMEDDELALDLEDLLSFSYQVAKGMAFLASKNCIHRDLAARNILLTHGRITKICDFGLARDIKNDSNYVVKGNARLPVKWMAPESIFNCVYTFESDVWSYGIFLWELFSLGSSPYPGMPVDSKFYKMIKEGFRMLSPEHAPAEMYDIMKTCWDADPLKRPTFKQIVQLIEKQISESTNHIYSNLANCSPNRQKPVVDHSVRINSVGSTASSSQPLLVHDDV
Sequence of Mast/stem cell growth factor receptor Kit (Homo sapiens) (P10721 whole entry): as the sequence (P10721 whole entry V560G) above, with G560V counted along it
Sequence of Vascular endothelial growth factor receptor 2 (Homo sapiens) (P35968 whole entry): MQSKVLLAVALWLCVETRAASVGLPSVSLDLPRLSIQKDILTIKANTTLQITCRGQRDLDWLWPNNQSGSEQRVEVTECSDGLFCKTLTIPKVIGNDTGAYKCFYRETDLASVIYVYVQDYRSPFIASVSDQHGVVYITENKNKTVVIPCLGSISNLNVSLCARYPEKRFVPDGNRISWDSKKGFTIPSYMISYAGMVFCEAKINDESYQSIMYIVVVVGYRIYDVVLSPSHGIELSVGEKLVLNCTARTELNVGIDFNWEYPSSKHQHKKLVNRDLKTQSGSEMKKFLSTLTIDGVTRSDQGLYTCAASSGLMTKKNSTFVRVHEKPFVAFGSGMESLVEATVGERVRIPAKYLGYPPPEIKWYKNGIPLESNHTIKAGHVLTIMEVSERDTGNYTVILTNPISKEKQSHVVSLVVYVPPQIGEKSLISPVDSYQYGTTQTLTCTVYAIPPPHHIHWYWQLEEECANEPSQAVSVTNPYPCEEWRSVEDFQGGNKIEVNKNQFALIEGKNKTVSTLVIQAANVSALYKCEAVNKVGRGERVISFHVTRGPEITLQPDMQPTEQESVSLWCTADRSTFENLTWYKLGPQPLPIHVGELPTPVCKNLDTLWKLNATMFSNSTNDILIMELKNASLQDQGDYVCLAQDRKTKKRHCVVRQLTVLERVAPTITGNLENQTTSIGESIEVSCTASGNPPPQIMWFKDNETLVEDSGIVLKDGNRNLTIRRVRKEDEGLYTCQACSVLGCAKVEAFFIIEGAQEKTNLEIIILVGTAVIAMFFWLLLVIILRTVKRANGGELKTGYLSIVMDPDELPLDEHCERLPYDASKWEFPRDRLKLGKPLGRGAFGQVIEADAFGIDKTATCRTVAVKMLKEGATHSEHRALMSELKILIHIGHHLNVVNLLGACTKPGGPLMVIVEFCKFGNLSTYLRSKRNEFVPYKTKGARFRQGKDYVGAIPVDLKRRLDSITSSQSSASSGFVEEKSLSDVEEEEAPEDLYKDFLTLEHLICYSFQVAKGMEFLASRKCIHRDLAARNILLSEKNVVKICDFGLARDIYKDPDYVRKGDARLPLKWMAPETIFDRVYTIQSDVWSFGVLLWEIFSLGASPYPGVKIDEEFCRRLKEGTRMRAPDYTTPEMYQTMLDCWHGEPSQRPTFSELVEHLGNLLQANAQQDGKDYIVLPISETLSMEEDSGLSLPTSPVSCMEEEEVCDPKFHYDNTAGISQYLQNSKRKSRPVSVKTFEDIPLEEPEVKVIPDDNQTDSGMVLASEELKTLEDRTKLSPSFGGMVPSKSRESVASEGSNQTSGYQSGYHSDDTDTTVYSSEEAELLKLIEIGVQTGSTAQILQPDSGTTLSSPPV
Sequence of Mast/stem cell growth factor receptor Kit (Homo sapiens), P10721 [D816V] (P10721 whole entry D816V): as the sequence (P10721 whole entry V560G) above, with G560V, D816V counted along it
Sequence of Mast/stem cell growth factor receptor Kit (Homo sapiens), P10721 [T670I] (P10721 whole entry T670I): as the sequence (P10721 whole entry V560G) above, with G560V, T670I counted along it
Sequence of Tyrosine-protein kinase JAK2 (Homo sapiens) (O60674 whole entry): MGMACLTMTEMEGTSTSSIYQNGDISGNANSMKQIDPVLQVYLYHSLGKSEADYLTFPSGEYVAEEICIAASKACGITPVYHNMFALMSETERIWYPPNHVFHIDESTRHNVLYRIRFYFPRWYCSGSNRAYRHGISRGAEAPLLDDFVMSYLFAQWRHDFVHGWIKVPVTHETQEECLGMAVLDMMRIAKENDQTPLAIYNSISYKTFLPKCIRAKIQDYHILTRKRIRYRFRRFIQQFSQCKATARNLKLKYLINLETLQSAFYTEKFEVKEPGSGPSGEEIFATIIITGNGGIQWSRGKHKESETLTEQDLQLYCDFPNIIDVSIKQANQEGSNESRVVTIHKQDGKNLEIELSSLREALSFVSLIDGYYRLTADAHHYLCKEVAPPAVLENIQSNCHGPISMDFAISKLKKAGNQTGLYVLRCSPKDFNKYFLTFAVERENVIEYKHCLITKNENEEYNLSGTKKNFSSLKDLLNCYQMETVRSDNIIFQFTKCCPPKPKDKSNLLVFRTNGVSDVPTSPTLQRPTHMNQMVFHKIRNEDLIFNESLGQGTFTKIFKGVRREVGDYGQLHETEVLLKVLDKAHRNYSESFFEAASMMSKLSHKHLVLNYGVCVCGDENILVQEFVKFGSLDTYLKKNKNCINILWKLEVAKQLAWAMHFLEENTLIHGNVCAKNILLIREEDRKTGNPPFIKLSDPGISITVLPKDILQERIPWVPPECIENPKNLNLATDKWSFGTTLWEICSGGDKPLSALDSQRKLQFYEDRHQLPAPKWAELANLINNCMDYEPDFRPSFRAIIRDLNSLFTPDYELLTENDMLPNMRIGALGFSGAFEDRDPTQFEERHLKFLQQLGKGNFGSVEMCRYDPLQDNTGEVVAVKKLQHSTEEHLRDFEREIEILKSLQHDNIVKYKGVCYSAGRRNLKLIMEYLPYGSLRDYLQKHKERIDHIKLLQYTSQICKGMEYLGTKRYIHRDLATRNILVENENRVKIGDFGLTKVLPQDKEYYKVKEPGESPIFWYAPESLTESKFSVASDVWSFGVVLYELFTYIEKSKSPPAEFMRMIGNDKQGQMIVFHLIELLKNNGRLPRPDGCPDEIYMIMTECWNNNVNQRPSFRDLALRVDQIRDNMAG

As a reminder, the inhibition is the relative decrease from the control value, in per cent. As for `COC(=O)c1cncc(/C=C/c2c(C)cc(O)cc2C)c1`, the inhibition in [1] was 1.55%; in assay [2], 2.46%; in [3], 4.21%; in assay [4], 0.81%; in [5] it was 2.05%; in assay [6], -1.76%. In addition, the inhibition stood at 0.99% in [7]; 2.37% in assay [8]; 4.91% in assay [9]; 32.9% in assay [10]; 83.5% in [11]; 4.37% in assay [12]. Further, the inhibition was 7.02% in [13]; 2.73% in assay [14]; 0.94% in assay [15]; 4.65% in [16]; 41.8% in assay [17]; 5.78% in [18]. The results for the inhibition in [19] and in [20] were 30.5% and 3.77%, respectively.
With `NS(=O)(=O)c1cccc(-c2cc3ccncc3cc2OCc2ccccc2)c1`, the inhibition in assay [1] is 3.72%; in [2], 0.51%; in assay [3] it was 2.7%; in assay [4] it was 1.82%; in [5] it was 0.92%; in assay [6], -0.33%. Further, the inhibition was 0.81% in assay [7]; 13.4% in assay [8]; 17.1% in [9]; 6.67% in [10]; 8.38% in assay [11]; 6.43% in assay [12]. Further, the inhibition in assay [13] was found to be 5.87%; in assay [14], 2.04%; in assay [15], 1.1%; in assay [16], 3.77%; in [17] it was 9.47%; in assay [18] it was 2.52%. The figures for the inhibition in [19] and in assay [20] were 5.46% and 2.44%, respectively.
As to `COc1cccc(-n2nc(C)c3c(N/N=C(\C)c4ccncc4)ncnc32)c1`, the inhibition in assay [1] was -0.01%; in [2], 0.91%; in [3], 4.07%; in assay [4], -0.64%; in assay [5], 1.79%; in [6] it was -1.14%. Further, the inhibition in assay [7] is 0.38%; in [8] it was 1.62%; in assay [9] it was 4.01%; in assay [10], 1.56%; in assay [11], 2.68%; in [12], -0.3%. The inhibition in assay [13] was -0.84%; in assay [14], -1.32%; in assay [15], 0.13%; in assay [16], 2.07%; in assay [17], 0.19%; in assay [18], 0.65%. Moreover, the inhibition in [19] worked out at 2.98%; in [20] it was 1.52%.
As to `CS(=O)(=O)Nc1cccc(-c2ccc3c(NC(=O)C4CC4)n[nH]c3c2)c1`, the inhibition in [1] was 1.71%; in assay [2], 0.09%; in assay [3], 0.48%; in assay [4] it was 0.43%; in assay [5], 1.32%; in [6] it was -0.13%. Moreover, the inhibition in assay [7] was 2.96%; in assay [8], 1.1%; in assay [9] it was 7.91%; in assay [10], -1.41%; in assay [11] it was -3.67%; in [12], 1.45%. Also, the inhibition in assay [13] is 0.35%; in assay [14] it was -1.01%; in assay [15], -2.29%; in [16] it was 0.19%; in assay [17] it was 0.6%; in assay [18] it was 1.99%. Further, the inhibition came out at 6.14% in [19] and 1.68% in assay [20].
Consider `[O-][S+]1CCN(Cc2ccc(-c3ccc4ncnc(Nc5ccc(OCc6ccccc6)c(Cl)c5)c4c3)o2)CC1`, for which the inhibition in assay [1] is 1.13%; in [2], 1.27%; in [3] it was 2.62%; in assay [4] it was 0.66%; in assay [5] it was -0.25%; in assay [6], -1.01%. Besides, the inhibition is -0.24% in assay [7]; 0.96% in assay [8]; 4% in assay [9]; 1.98% in [10]; 0.65% in assay [11]; -2.21% in assay [12]. Also, the inhibition was -2.37% in assay [13]; 4.79% in assay [14]; 4.66% in assay [15]; -1.31% in [16]; -1.84% in assay [17]; 1.46% in assay [18]. For the same molecule, the inhibition in [19] is 5.8%; in assay [20] it was 2.41%.
Regarding `CN(C)C(=O)O[C@@H]1CN[C@@H](C#Cc2cc3ncnc(Nc4ccc(OCc5cccc(F)c5)c(Cl)c4)c3s2)C1`, the inhibition was 0.1% in assay [1]; 1.28% in assay [2]; 0.05% in assay [3]; 0.23% in assay [4]; -0.45% in assay [5]; 0.14% in [6]. Also, the inhibition was 2.09% in assay [7]; 0.75% in assay [8]; 3.31% in [9]; -1.17% in assay [10]; -0.23% in assay [11]; 1.36% in assay [12]. Also, the inhibition is -2.75% in assay [13]; -2.12% in assay [14]; -2.74% in [15]; 0.19% in assay [16]; 4.14% in assay [17]; 1.89% in assay [18]. Besides, the inhibition in assay [19] came out at 5.66%; in assay [20] it was 0.9%.
Take `CC(C)c1ccc2c(c1)NC(=O)/C2=N/Nc1ccc(S(N)(=O)=O)cc1`: the inhibition in assay [1] is 2.46%; in assay [2] it was -0.53%; in assay [3], 0.94%; in assay [4], -1.94%; in [5], -0.2%; in assay [6], -0.51%. Further, the inhibition in [7] was 1.08%; in [8], 1.26%; in assay [9], 4.21%; in [10], 7.67%; in assay [11] it was 31.5%; in assay [12], -0.12%. In addition, the inhibition was 1.26% in assay [13]; 0.1% in assay [14]; 5.91% in [15]; 9.17% in assay [16]; 19.4% in [17]; 1.79% in assay [18]. For the same molecule, the inhibition in [19] came out at 8.63%; in assay [20], 1.63%.
